KCNQ2 inh: rat KCNQ2 potassium channel inhibitors, primary screen, cell-based, CHO-K1, FluxOR thallium flux, B-score; 20 min; active compounds read low; Potassium voltage-gated channel subfamily KQT member 2 (Rattus norvegicus), O88943; B-score at 10 µM; 1.1% of 310,000 active;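 active = fluorescence ratio B-score at most minus 3 library SDs, with starting brightness B-score within 2 library SDs, cut at about -5.5 in these data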
KCNQ2 enhance: potentiators of rat KCNQ2 potassium channel | CHO-K1 KCNQ2, FluxOR thallium flux fluorescence; active compounds read high | B-score at 10 µM | 0.54% of 310,000 active;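 active = fluorescence ratio B-score at least 3 SD of library B-scores, with initial fluorescence B-score within 3 of them, cut at about 5.3 in these data; same plate scores as AID 2156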;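 note: B-score of peak minus minimum over baseline fluorescence ratio after K+ and Tl+ stimulus; positive B-score means potentiation of KCNQ2 with more thallium influx and brighter signal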
Kir21 confirm: mouse Kir2.1 channel blockers, retest, confirmation, cell-based, FluxOR thallium flux, duplicate. Tl flux remaining, % of negative control (active compounds read low), % at 10 µM. AID 2032, 2009. Kir2.1-expressing cells, FluxOR thallium flux fluorescence; active compounds read low. shares compounds with KCNQ2 enhance. 41% of 2,300 active;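 active = Primary-screen hit whose thallium flux fell at least 3 control SD below untreated wells in both duplicates, with normal baseline fluorescence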;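 note: 0% = blank wells without stimulus and 100% = stimulated no-compound controls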
HEK293 ctr: alters thallium flux in parental HEK293 cells, Kir2.1 counter-screen. shares compounds with KCNQ2 enhance. FluxOR thallium flux fluorescence; 0% = unstimulated blank wells. FluxOR signal as % of negative control (100 = no effect), % at 10 µM. 19% of 2,300 active;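 active = dye signal at least 3 control SD above or below untreated wells in both duplicates, raw fluorescence within 3, either direction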;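 note: percent is based on the flux ratio of peak minus minimum fluorescence over baseline F0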
CHO-K1 ctr: nonspecific thallium flux increase in parental CHO-K1, confirmation, counter-screen for KCNQ2 potentiator project, cell-based, FluxOR thallium flux, duplicate | 43% of 1,200 active | activity increase over 3SD of controls, % at 10 µM | AID 2282, 2010 | parental CHO-K1 cells, FluxOR thallium flux fluorescence; zero = vehicle mean+3SD, 100% = vehicle-minus-blank window | shares compounds with KCNQ2 enhance;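 active = signal rise of at least 3 SD above the untreated control mean, in both duplicate wells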;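 note: counter screen of KCNQ2 potentiator hits so any rise reflects channel-independent effects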
KCNQ1 pot spec: human KCNQ1 channel potentiation off-target, confirmation, selectivity assay for KCNQ2 potentiator project, cell-based, CHO, FluxOR thallium flux | shares compounds with KCNQ2 enhance | CHO KCNQ1 stable, FluxOR thallium flux fluorescence; beyond 3SD, as % of vehicle-control signal | activation over 3SD threshold, % at 10 µM | 28% of 1,200 active | AID 2283, 2010;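 active = fluorescence ratio rise of at least 3 SD of vehicle wells above their mean, in both replicate wells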;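 note: 0% = vehicle mean plus 3 SD and 100% = vehicle minus unstimulated blank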
Target sequence (P51787 whole entry, looked up): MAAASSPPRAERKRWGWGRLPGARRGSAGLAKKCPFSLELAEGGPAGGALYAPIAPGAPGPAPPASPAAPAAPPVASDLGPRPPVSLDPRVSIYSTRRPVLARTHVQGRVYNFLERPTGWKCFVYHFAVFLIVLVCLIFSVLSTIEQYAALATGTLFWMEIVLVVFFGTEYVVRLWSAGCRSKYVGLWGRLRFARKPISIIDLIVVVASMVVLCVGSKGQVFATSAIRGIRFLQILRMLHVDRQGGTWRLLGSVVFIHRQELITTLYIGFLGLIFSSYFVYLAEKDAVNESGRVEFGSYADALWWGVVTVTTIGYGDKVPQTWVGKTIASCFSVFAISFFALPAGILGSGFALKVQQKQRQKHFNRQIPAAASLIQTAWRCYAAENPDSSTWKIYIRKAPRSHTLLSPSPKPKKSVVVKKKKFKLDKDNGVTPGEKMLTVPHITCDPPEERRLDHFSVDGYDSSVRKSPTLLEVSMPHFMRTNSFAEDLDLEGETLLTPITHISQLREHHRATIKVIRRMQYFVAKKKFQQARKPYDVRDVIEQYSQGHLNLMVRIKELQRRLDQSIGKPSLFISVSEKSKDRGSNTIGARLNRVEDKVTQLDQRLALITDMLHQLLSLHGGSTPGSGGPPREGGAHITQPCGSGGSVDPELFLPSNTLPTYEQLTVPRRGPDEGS
KCNQ2 pot conf: rat KCNQ2 channel potentiators, confirmation, cell-based, CHO, FluxOR thallium flux, duplicate. shares compounds with KCNQ2 enhance. CHO-KCNQ2 cells, FluxOR thallium flux fluorescence. AID 2287, 2010. potentiation, less the hit threshold, % at 10 µM. 68% of 1,200 active;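 active = fluorescence ratio rising 3 SD or more over the vehicle control mean in both replicates, plus primary screen hit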;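 note: peak minus minimum thallium fluorescence divided by baseline after K/Tl stimulus; 0% = vehicle mean plus 3 SD and 100% = vehicle minus unstimulated blank difference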
Kir2-1 sel: mouse Kir2.1 channel activation off-target, confirmation, selectivity assay for KCNQ2 potentiator project, cell-based, HEK293, FluxOR thallium flux. shares compounds with KCNQ2 enhance. HEK293 Kir2.1, FluxOR thallium flux fluorescence. activity over 3SD threshold, % at 10 µM. 2% of 1,200 active;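 active = fluorescence ratio rise of at least 3 SD above the vehicle-control mean, seen in both replicates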;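 note: 0% = vehicle mean plus 3 SD and 100% = vehicle minus no-stimulus blank window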
KCNQ2 W236L MoA: potentiators of retigabine-insensitive KCNQ2 W236L, mechanism study for KCNQ2 potentiator project, cell-based, rat KCNQ2 W236L, CHO, automated patch clamp; 10% of 940 active; shares compounds with KCNQ2 enhance; AID 2558, 2010; current increase over 3SD of negative controls (%), active compounds read high, % at 25 µM; automated patch clamp current;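 active = current increase at least 3 SD of the untreated controls above them in both duplicate recordings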
* hit, by the source's call; i = inactive; · = no result shown. This is a sample that favours compounds with a hit; in the whole collection about 1.6% have one here.

SMILES | KCNQ2 inh | KCNQ2 enhance | Kir21 confirm | HEK293 ctr | CHO-K1 ctr | KCNQ1 pot spec | KCNQ2 pot conf | Kir2-1 sel | others
Oc1c(Br)cc(Br)cc1/C=N/n1c(-c2ccccc2)n[nH]c1=S | i | 11* | i | i | 12* | -10 | 11* | -42 | KCNQ2 W236L MoA=i
CCc1c(C)c2ccc(OCC(=O)NCC3CCC(C(=O)O)CC3)c(C)c2oc1=O (configuration not stated) | i | · | · | · | · | · | · | ·
Cc1cc(=O)oc2cc(OC(=O)c3ccco3)ccc12 | i | 0.19 | i | i | · | · | · | ·
CCc1ccc(CN(Cc2cccnc2)C(=O)/C=C/c2ccc(OC)cc2)cc1 | i | · | · | · | · | · | · | ·
O=C1Nc2ccc(Br)cc2C12NNc1ccccc1O2 (configuration not stated) | i | · | · | · | · | · | · | ·
Cc1ccc(C(C)C)c(OCC(=O)Nc2ccccc2N2CCN(C)CC2)c1 | i | · | · | · | · | · | · | ·
COc1ccc(CN(C)CC(O)COc2ccc(-c3ccccc3)cc2)cc1OC (configuration not stated) | i | 0.56 | · | · | · | · | · | ·
CCC1CCCCN1C(=S)NC(=O)c1cccc([N+](=O)[O-])c1 (configuration not stated) | i | 4.1 | i | 348%* | · | · | · | ·
CCOc1ccc(Nc2nc(N)c3ccccc3n2)cc1 | i | 0.08 | 50%* | i | · | · | · | ·
CCOC(=O)c1cc2c(=O)n3ccccc3nc2n(CCCOC)c1=NC(=O)c1ccncc1 | i | 8.6* | i | i | -10 | -13 | -28 | -34
CN(C)c1ccc(N=C/C=C2/N(C)c3ccccc3C2(C)C)cc1 | i | 2.6 | · | · | · | · | · | ·
Cc1coc2c1c(C)cc1oc(=O)c(CC(=O)NCCCCCC(=O)O)c(C)c12 | i | 0.48 | · | · | · | · | · | ·
CCOC(CNC(=O)Cn1nc(C)c2ccccc21)OCC | i | · | · | · | · | · | · | ·
CC/C(=N\N=C(/CC)c1ccccc1N)c1ccccc1N | i | 0.67 | · | · | · | · | · | ·
O=C(Nc1ncc2c(n1)-c1ccccc1CC2)c1cccs1 | i | 9.7* | i | i | -9 | -9 | 29* | -14 | KCNQ2 W236L MoA=i
Cc1noc(NS(=O)(=O)c2ccc(NC(=O)c3nn(-c4ccccc4)ccc3=O)cc2)c1C | i | · | · | · | · | · | · | ·
CN(C)c1ccc(C(=O)c2ccc(O)cc2O)cc1 | i | 0.06 | i | i | · | · | · | ·
COc1ccc(Cl)cc1C(=O)NCCN(C)C | i | 0.4 | · | · | · | · | · | ·
Cc1c(OCC(=O)NCCN2CCOCC2)ccc2c(-c3ccccc3)cc(=O)oc12 | i | · | · | · | · | · | · | ·
Cc1ccc(C(C)NC(=O)C2CCCC2)cc1C (configuration not stated) | i | 17* | i | i | -1 | -68 | 55* | -36 | KCNQ2 W236L MoA=i
CCN1CCN(CCCNC(=O)c2ccc(CS(=O)c3ccc(Br)cc3)o2)CC1 (configuration not stated) | i | · | · | · | · | · | · | ·
COc1cc(OC)c(C2CC(=O)N3CN(C)CSC3=C2C#N)cc1OC (configuration not stated) | i | 1.3 | · | · | · | · | · | ·
COc1ccc(NC(=O)c2cn(-c3ccccc3)nc2-c2ccncc2)cc1 | i | · | · | · | · | · | · | ·
NNC(=S)Nc1cccc(-c2n[nH]c(=S)o2)c1 | i | · | · | · | · | · | · | ·
Cc1ccc(C(=O)O/N=C(\N)c2ccc(Br)cc2)cc1C | i | 0.55 | · | · | · | · | · | ·
SMILES | KCNQ2 inh | KCNQ2 enhance | Kir21 confirm | HEK293 ctr | CHO-K1 ctr | KCNQ1 pot spec | KCNQ2 pot conf | Kir2-1 sel | others
COC(=O)c1cc(S(=O)(=O)NCC2CCN(CCc3cccs3)CC2)c[nH]1 | i | · | · | · | · | · | · | ·
CC1CCCCC1NC(=S)NC(=O)c1cccs1 (configuration not stated) | i | 8.4* | i | 188%* | 44* | 23* | 15* | -24 | KCNQ2 W236L MoA=i
CC1(C)C2CC=C(/C=N/NC(=S)NCCc3ccccc3)C1C2 (configuration not stated) | i | 5.5* | i | i | -15 | -16 | -18 | -26
Cc1cc(C)c2c(N)c(C(=O)c3ccccc3)sc2n1 | i | · | · | · | · | · | · | ·
N#CC1=C(SCc2ccccc2)NC(=O)CC1c1ccccc1 (configuration not stated) | i | · | 41%* | i | · | · | · | ·
COc1cccc2sc(Nc3nnc(-c4ccc(F)cc4)o3)nc12 | i | 20* | i | 468%* | -10 | -15 | 60* | -6 | KCNQ2 W236L MoA=i
CCOC(=O)C1(Cc2ccccc2)C(=O)Nc2ccccc21 (configuration not stated) | i | · | · | · | · | · | · | ·
COc1cccc(CC(=O)Nc2ccccc2N2CCCC2)c1 | i | 6.1* | 50%* | i | -9 | 18* | 17* | -92 | KCNQ2 W236L MoA=i
Cc1ccc(C(C)NC(=O)C2CCCO2)cc1C (configuration not stated) | i | 0.75 | · | · | · | · | · | ·
COc1cc(CNCCO)cc(Br)c1OCc1ccccc1Cl | i | · | · | · | · | · | · | ·
COc1ccc(S(=O)(=O)N2CCc3ccccc32)cc1OC | i | 0.13 | 52%* | i | · | · | · | ·
Cc1ccc(SCCNC(=S)Nc2cc(C)cc(C)c2)cc1 | i | · | · | · | · | · | · | ·
COCCCNCCCCOc1ccc(OCc2ccccc2)cc1 | i | 0.41 | · | · | · | · | · | ·
COc1cc(NC(=O)CN(C)S(=O)(=O)c2ccc(-c3ccc(=O)[nH]n3)s2)cc(OC)c1 | i | 0.43 | · | · | · | · | · | ·
COc1ccc(NC(=O)c2ccc(-n3cnnn3)cc2)c([N+](=O)[O-])c1 | i | · | · | · | · | · | · | ·
Cc1ccc(NC(=O)Cc2ccccc2)c(C)c1 | i | 6.4* | · | · | 3.4* | -5 | 7.4* | -48 | KCNQ2 W236L MoA=i
CC(C)c1ccc(NC(=O)Cc2c(C(=O)O)n(C)c3ccccc23)cc1 | i | 1.7 | · | · | · | · | · | ·
COc1cccc2c1CCc1c-2nc2ccccc2c1C(=O)O | i | 0.66 | · | · | · | · | · | ·
O=S(=O)(NCCN1CCOCC1)c1ccc(-c2ccc(S(=O)(=O)NCCN3CCOCC3)cc2)cc1 | i | · | · | · | · | · | · | ·
COc1ccc(C(C)NC(=O)CC23CC4CC(CC(C4)C2)C3)cc1 (configuration not stated) | i | 5.7* | i | i | -11 | -10 | -3 | -52 | KCNQ2 W236L MoA=i
